Records with an inconclusive call do not appear. A call without a number means that no potency is given here. Unmarked numbers belong to inactive results. Activity calls are given as the source filed them. The call rests on the fitted dose curve; in most records, active means well fitted inhibition curve with a large enough effect; inconclusive means small, poorly fitted or top-dose-only effect; inactive means flat fitted curve, though single readings scatter.
Columns and labels:
[1] = qHTS profiling for inhibitors of Plasmodium falciparum proliferation (AID 504749); further: nearly all actives have a fitted effect of over 60% in size; settings: P. falciparum in erythrocytes, SYBR Green DNA, 72 h
Method in brief: (§1)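 Each compound contacts P. falciparum-infected red blood cells for 72 h at 37 C; lysis buffer (Tris, EDTA, saponin, Triton X, SYBR Green I) is added and fluorescence measured next morning; values normalized to controls.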

3D7 = test: as above; settings: P. falciparum in erythrocytes, SYBR Green DNA, 72 h; series mostly up to 28.7 µM
Method in brief: as §1

AA1029 = test: as above; settings: P. falciparum in erythrocytes, SYBR Green DNA, 72 h; series mostly up to 28.7 µM
Method in brief: as §1

AS120 = test: as above; settings: P. falciparum in erythrocytes, SYBR Green DNA, 72 h; series mostly up to 28.7 µM
Method in brief: as §1

ATS189 = test: as above; settings: P. falciparum in erythrocytes, SYBR Green DNA, 72 h; series mostly up to 28.7 µM
Method in brief: as §1

ATS95 = test: as above; settings: P. falciparum in erythrocytes, SYBR Green DNA, 72 h; series mostly up to 28.7 µM
Method in brief: as §1

C2A = test: as above; settings: P. falciparum in erythrocytes, SYBR Green DNA, 72 h; series mostly up to 28.7 µM
Method in brief: as §1

CP185 = test: as above; settings: P. falciparum in erythrocytes, SYBR Green DNA, 72 h; series mostly up to 28.7 µM
Method in brief: as §1

7G8 = test: as above; settings: P. falciparum in erythrocytes, SYBR Green DNA, 72 h; series mostly up to 28.7 µM
Method in brief: as §1

[2] = at 28.7 µM (top of the series), parasite line A
[3] = at 28.7 µM (top of the series), parasite line B
Potency means the concentration at half of the fitted maximal effect.

SMILES	activity, negative = inhibition [1, 2] [%]	activity, negative = inhibition [1, 3] [%]	Potency (3D7)	Potency (AA1029)	Potency (AS120)	Potency (ATS189)	Potency (ATS95)	Potency (C2A)	Potency (CP185)	Potency (7G8)	activity, negative = inhibition ([1]; at 12.8 µM (top of the series), parasite line A) [%]	activity, negative = inhibition ([1]; at 12.8 µM (top of the series), parasite line B) [%]
NC(=O)C1(N2CCCCC2)CCN(CCCC(=O)c2ccc(F)cc2)CC1	3.28	10.8	inactive	inactive	inactive	inactive	inactive	inactive	inactive	–	–	–
COc1ccc(CCN(C)CCCN2CCc3cc(OC)c(OC)cc3CC2=O)cc1OC	-14.9	-7.04	inactive	–	inactive	inactive	inactive	inactive	inactive	–	–	–
CN1CCN(C2=Nc3cc(F)ccc3Cc3ccccc32)CC1	-5.08	-0.186	inactive	–	–	–	–	inactive	inactive	12.6 µM (active)	–	–
C=CCN1CCc2nc(N)sc2CC1	-6.7	2.41	inactive	inactive	inactive	inactive	inactive	inactive	inactive	–	–	–
NC(=O)n1c(O)c(C(=O)c2cccs2)c2cc(Cl)ccc21	5.54	-6.01	inactive	inactive	inactive	inactive	inactive	inactive	inactive	–	–	–
COc1ccc(CN(CCN(C)C)c2ncccn2)cc1	12.9	5.48	inactive	inactive	inactive	inactive	inactive	inactive	inactive	–	–	–
O=C(Oc1cccc2cccnc12)c1ccccc1	5.84	-15.2	inactive	inactive	inactive	inactive	inactive	inactive	inactive	–	–	–
Cc1cc(-c2ccccc2)nnc1NCCN1CCOCC1	6.44	8.72	inactive	inactive	inactive	inactive	inactive	inactive	inactive	–	–	–
CCOCCn1c(N2CCCN(C)CC2)nc2ccccc21	7.9	8.28	inactive	–	inactive	–	inactive	inactive	inactive	–	–	–
CC1CCc2c(N3CCC(O)CC3)c(F)cc3c(=O)c(C(=O)O)cn1c23 (stereo not given)	-29.3	-19.8	–	–	–	–	inactive	inactive	–	11.2 µM (active)	–	–
O=C(CCN1CCN2CCCC2C1)N1c2ccccc2Sc2ccc(Cl)cc21 (stereo not given)	-26.8	-9.82	–	–	–	–	–	–	inactive	8.91 µM (active)	–	–
CCOC(=O)Nc1ccc2c(c1)N(C(=O)CCN1CCOCC1)c1ccccc1S2	–	–	inactive	inactive	inactive	inactive	inactive	inactive	inactive	–	5.76	22.5
CN(C)C(=O)Nc1ccc(Cl)c(Cl)c1	-1.54	-6.86	–	–	–	inactive	inactive	–	inactive	–	–	–
CC(=O)OCC(=O)[C@H]1CC[C@H]2[C@@H]3CCC4=CC(=O)CC[C@]4(C)[C@H]3CC[C@]12C	-11.3	-3.83	inactive	inactive	–	inactive	–	inactive	inactive	–	–	–
COc1ccc(C(=O)c2ccccc2)c(O)c1	-10.8	10.2	–	inactive	inactive	–	inactive	inactive	inactive	10 µM (active)	–	–
CC(C)=CCOc1ccc(/C=C/C(=O)c2ccc(OCC=C(C)C)cc2OCC(=O)O)cc1	-9.12	-8.65	inactive	inactive	inactive	inactive	inactive	inactive	inactive	–	–	–
Cl/C(=C\n1cncn1)c1ccc(Cl)cc1Cl	10.9	7.76	inactive	inactive	inactive	inactive	inactive	inactive	inactive	–	–	–
CCC(C(=O)OCCOCCN(CC)CC)c1ccccc1 (stereo not given)	5.84	5.27	inactive	–	inactive	–	inactive	inactive	inactive	–	–	–
CN(C)CCOC(c1ccc(Cl)cc1)c1ccccn1 (stereo not given)	5.62	–	inactive	–	–	–	–	inactive	–	–	–	–
CC(C)(C)CC(C)(C)c1ccc(O)c(-n2nc3ccccc3n2)c1	–	–	–	12.6 µM (active)	–	–	–	–	–	5.01 µM (active)	–	–
O=C(NC1CCN(CCc2c[nH]c3ccccc23)CC1)c1ccccc1	–	-5.78	–	–	inactive	inactive	inactive	inactive	inactive	10 µM (active)	–	–

From PubChem BioAssay (NCATS)
